# A selection: hits, their analogues and other compounds. The true share with any hit is near 2.9%.
# LYPLA2 inh: blocks human lysophospholipase 2, a PME1 counter-screen; O95372; recombinant LYPLA2, FP-Rh probe fluorescence polarization; 320,000 compounds, 0.38% hits; AID 2177; inhibition, % at 5.9 µM;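 active = inhibition above the screen-wide mean plus 3 SD, limit set per campaign, cut at about 26% in these data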;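 also: 0% = LYPLA2 with DMSO and 100% = wells lacking LYPLA2 enzyme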
# PAFAH1B2 inh: inhibitors of human PAFAH1B2; P68402; recombinant PAFAH1B2, FP-rhodamine activity probe, fluorescence polarization; inhibition, % at 3.39 µM; 340,000 compounds, 1.2% hits; AID 492953;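 active = inhibition above the mean of all tested compounds plus 3 SD, cut at about 24% in these data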;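 also: 0% = enzyme with DMSO and 100% = wells lacking PAFAH1B2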
# Target sequence (P68402 whole entry, looked up): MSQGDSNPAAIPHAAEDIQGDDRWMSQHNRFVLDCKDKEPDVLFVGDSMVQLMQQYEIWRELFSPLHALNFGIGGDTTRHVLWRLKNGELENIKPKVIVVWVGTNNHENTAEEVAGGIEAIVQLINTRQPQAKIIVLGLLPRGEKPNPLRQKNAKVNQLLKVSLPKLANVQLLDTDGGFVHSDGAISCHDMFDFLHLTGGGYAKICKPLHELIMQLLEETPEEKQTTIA
# PAFAH2 inh: inhibitors of human PAFAH2 | Q99487 | recombinant PAFAH2, FP-rhodamine activity probe, fluorescence polarization | inhibition, % at 3.39 µM | 340,000 compounds, 0.99% hits;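 active = inhibition above the mean over all tested compounds plus 3 SD, cut at about 30% in these data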;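 also: inhibitors block probe labeling of enzyme so polarization drops; 0% = enzyme with DMSO and 100% = wells lacking PAFAH2 protein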
# pPAFAH FP inh: inhibitors of human plasma PAF acetylhydrolase (pPAFAH) | Q13093 | recombinant pPAFAH, FP-rhodamine probe fluorescence polarization | inhibition, % at 3.39 µM | 330,000 compounds, 1.5% hits;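 active = inhibition above the mean inhibition across the screen plus 3 SD, cut at about 25% in these data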;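 also: inhibitors block binding of the rhodamine activity-based probe so polarization drops; 0% = enzyme with DMSO and 100% = wells lacking pPAFAH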
# LYPLA1 counter: blocks human lysophospholipase 1, a PME1 counter-screen; O75608; recombinant LYPLA1, FP-Rh probe fluorescence polarization; AID 2174; inhibition, % at 5.9 µM; 320,000 compounds, 0.16% hits;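 active = inhibition above the mean of all tested compounds plus 3 SD, set per campaign, cut at about 14% in these data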;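 also: inhibitors block serine hydrolase probe labeling of LYPLA1 so polarization falls; 0% = enzyme with DMSO and 100% = wells lacking LYPLA1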
# Target sequence (O75608 whole entry, looked up): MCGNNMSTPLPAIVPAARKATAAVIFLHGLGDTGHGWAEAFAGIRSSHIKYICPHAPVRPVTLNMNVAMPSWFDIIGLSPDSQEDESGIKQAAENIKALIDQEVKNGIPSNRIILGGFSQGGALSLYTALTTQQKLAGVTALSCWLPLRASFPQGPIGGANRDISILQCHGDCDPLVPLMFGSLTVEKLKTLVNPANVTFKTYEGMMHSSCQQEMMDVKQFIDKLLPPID
# PAFAH1B3 FP inh: blocks human PAF acetylhydrolase 1B catalytic subunit 3. 340,000 compounds, 0.28% hits. recombinant PAFAH1B3, FP-rhodamine probe, fluorescence polarization. inhibition, % at 3.39 µM;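 active = inhibition above the screen-wide average of all tested compounds plus 3 SD, cut at about 25% in these data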;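 also: 0% = enzyme with DMSO only and 100% = wells lacking PAFAH1B3 protein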
# * hit, by the source's call; · = no result shown; ! = not confirmed by another sample.
SMILES,LYPLA2 inh,PAFAH1B2 inh,PAFAH2 inh,pPAFAH FP inh,LYPLA1 counter,PAFAH1B3 FP inh
COC(=O)C1(Cc2cc(-c3ccc(OC)cc3OC)no2)CCN(C(=O)OC(C)(C)C)CC1,-10,7,-3,0,-5,3
O=C(NC1CCN(S(=O)(=O)c2ccccc2)CC1)C1CCCCC1,-4,-7,4,-4,0,3
O=S(=O)(Nc1ccc(-c2csc(-c3ccccc3)n2)cc1)c1ccccc1,-38,-12,-54,-9,-13,-28
Cc1c(NC(=O)CCSc2ccc(Cl)cc2)c(=O)n(-c2ccccc2)n1C,9,32*,4,8,4,2
N#CC1(C#N)C(c2ccccc2)OC23CCCCC2C1(C#N)C(=N)O3 (stereo unspecified),4,15,26,16,9,20
O=C(/C=C/c1ccc(Cl)c(C(F)(F)F)c1)N1CCN(c2ccccn2)CC1,3,2,40*,29*,2,3
CCC(C)NS(=O)(=O)c1ccc(NC(=O)CCC2CCCCC2)cc1 (stereo unspecified),4,-4,6,11,1,4
Cc1nc2cc(Cl)ccc2n1-c1ccccc1,4,6,5,25*,-1,1
CCc1ccc([C@@H]2CC=C(C(=O)O)[C@H](c3ccc(C(C)(C)C)cc3)N2S(=O)(=O)c2ccc(C)cc2)cc1,·,87*,9,18,·,5
CC(C)(C)c1ccc(-n2ncc3c2CCCC3NC(=O)CCn2cncn2)cc1 (stereo unspecified),5,1,3,33*,1,6
CC1(C)CC(NC(=O)C(=O)NCCc2ccc(Cl)cc2)CC(C)(C)N1,-8,7,1,-3,-7,4
N#Cc1c(N)sc(=S)c2c1CCN(Cc1ccccc1)C2,27*,·,·,40*,18*,·
CCC(C)Sc1nc2ccccc2c(=O)[nH]1 (stereo unspecified),0,-4,-8,0,3,8
C=CCN=c1scc(C)n1/N=C/c1ccc(O)c(O)c1,-6,6,10,34*,-6,12
CCOc1ccc(-n2ccc(=O)c(C(=O)Nc3ccc(S(=O)(=O)Nc4nccs4)cc3)n2)cc1,7,5,12,17,-6,5
COc1ccc(NC(=O)COC(=O)CC2CC3CCC2C3)c([N+](=O)[O-])c1 (stereo unspecified),0,7,54*,33*,1,3
CCOC(=O)C1CCCN(C(=O)c2ccc3nc(-c4ccccc4)c(-c4ccccc4)nc3c2)C1 (stereo unspecified),2,2,7,6,-3,5
COc1cc(CC(=O)NNC(=O)c2cccs2)cc(OC)c1OC,·,-1,8,1,·,6
O=C(CCc1c[nH]c2ccccc12)NCCc1ccc(Cl)cc1,1,28*,10,0,1,3
CC(=O)Oc1ccc2nc(/C=C/c3ccc(C=O)cc3)oc(=O)c2c1,7,7,3,-3,2,16
CCOC(=O)c1n[nH]c2ccccc12,-1,6,-7,2,0,4
Cc1cc(NC(=O)Nc2ccc(Cl)cc2)no1,-4,2,-2,0,-1,5
CSc1sc(C#N)c2c1/C(=N\O)CCC2,-7,0,3,-1,-4,-1
O=C(NNc1c2ccccc2nc2ccccc12)c1ccccc1O,11,14,22,32*,3,14
Cc1cc(C)cc(N=Cc2ccc([N+](=O)[O-])s2)c1,3,5,15,4,-1,21
SMILES,LYPLA2 inh,PAFAH1B2 inh,PAFAH2 inh,pPAFAH FP inh,LYPLA1 counter,PAFAH1B3 FP inh
Cc1cccc2c(N=Nc3ccc(S(=O)(=O)Nc4cccc(Cl)c4)cc3[N+](=O)[O-])c(O)[nH]c12,-22,26*,8,28*,-26,21
Cc1ncc([N+](=O)[O-])n1CC(=O)NC1CCCC1,4,-10,-3,-1,2,14
Cc1ccc(NCC(=O)N=Nc2c(O)[nH]c3ccc([N+](=O)[O-])cc23)cc1,6,·,·,25*,-1,·
CC(=O)NCCc1nc2cc(NS(=O)(=O)c3ccc(Cl)cc3)ccc2n1C,-2,14,8,-7,-6,2
CC1CCCC(NS(=O)(=O)c2cc(Br)cnc2N)C1C (stereo unspecified),-2,10,11,5,2,6
Cc1nonc1-c1ccc2c(c1)OCO2,5,5,-1,1,1,6
CN1CCN(S(=O)(=O)c2ccc(Cl)cc2)CC1,-6,25*!,-1,-9,0,11
CC(O)c1nc2ccccc2n1CCCc1ccccc1 (stereo unspecified),2,0,1,34*,2,-8
O=[N+]([O-])c1ccccc1S(=O)(=O)NCCSc1ccccc1,3,29*,12,1,-1,7
O=C(c1cccc(S(=O)(=O)N2CCOCC2)c1)N(Cc1ccco1)Cc1cccs1,2,1,0,2,1,3
C=CCC[C@H](Cc1ccc(F)cc1)C(=O)OC[C@H](Cc1c[nH]c2ccccc12)NC(=O)[C@@H](CC=C)CC(=O)NCCO,·,2,9,27*,·,10
CC(C)(C)c1ccc(C(=O)NN2C(=O)CSC2=S)cc1,-4,25*,-11,8,-3,-2
O=C(COC(=O)c1cc(S(=O)(=O)N2CCCC2)ccc1O)Nc1ccccc1Br,·,2,49*,2,·,-2
CCN1CCN(c2cc(N3CCN(C(=O)c4ccco4)CC3)c3c4c(onc24)-c2ccccc2C3=O)CC1,8,1,-19,27*,11,-3
CCc1nc2ccc(C(=O)NCCCN3CCN(c4ccc(F)cc4)CC3)cc2nc1CC,-3,6,1,7,-1,3
COc1ccc(NC(=O)CC2C(=O)N(Cc3cccs3)C(=S)N2C(C)C)cc1 (stereo unspecified),-3,2,-1,0,-5,3
O=C(O)CC/C(=C\c1ccc2c(c1)OCO2)c1nc2ccccc2s1,-4,2,6,3,-2,3
O=C(CCC1CCCN(C(=O)c2ccc3c(c2)OCO3)C1)N1CCN(c2ccccn2)CC1 (stereo unspecified),0,3,-3,27*,1,5
COc1ccc(NS(=O)(=O)c2cccc(C(=O)NNC(=O)c3cccn3C)c2)cc1,-2,5,1,34*,-2,6
CCOc1ccc(N=C/C=C/c2ccccc2)c(O)c1,4,0,0,32*,3,2
CC(NC(=O)c1cccc(S(=O)(=O)N2CCCCCC2)c1)c1ccccc1 (stereo unspecified),-2,25*,5,5,1,-3
N#C/C(=C\c1ccc(-c2cccc([N+](=O)[O-])c2)o1)C(=O)Nc1nc(-c2cccs2)cs1,-1,5,-1,33*,-8,3
N#CC(C(=O)C12CC3CC(CC(C3)C1)C2)c1nc2ccccc2[nH]1 (stereo unspecified),0,13,31*,19,-2,-3
CC(/C=C/c1ccc2c(c1)OCO2)=N/NC(=O)c1ccc(C)nc1,1,2,-11,2,2,8

# Source: PubChem
